Assay [1] is described as follows: qHTS to identify inhibitors of the type 1 interferon - major histocompatibility complex class I in skeletal muscle: primary screen against the NCATS LOPAC collection (AID 1347405).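 Further: lytic HiBiT luminescence reporting HLA-B protein level.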 In short, it runs like this: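 Immortalized human C25cl48 myoblasts with HiBiT knocked into endogenous HLA-B*08:01 were stimulated with 4.0 ng/ml IFN-beta and given compounds in a 7-point, 1:4.3 titration from 46 uM final; after 24 hrs, lytic HiBiT luminescence was read.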

A short description of assay [2]: qHTS for inhibitors of adenylyl cyclases using a fission yeast platform: a pilot screen against the NCATS LOPAC library (AID 1347410). In short, it runs like this: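 Growth medium went into the plates first, then compounds were pinned (final up to 57 µM), then CHP2027 yeast were added. Plates were incubated overnight (18 h) at 30C in the dark, and GFP was measured by laser scanning cytometry.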

Assay [3] can be described thus: Validation qHTS assay for inhibitors of Activation Induced Cytidine Deaminase (AID): UDG Counterscreen signal (AID 1347427). Further: potency means the concentration at half of the fitted maximal effect. In short, it runs like this: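 Counterscreen read of UDG activity (2 U/mL, 4/3x) in the FRET deamination format with AID (1 uM, 4/3x), DJC20/DJC23 substrates (250 nM, 4x), 4 h at room temperature. NaOH stop, fluorescence at 560 ex/665 em.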

For assay [4], the target named is Single-stranded DNA cytosine deaminase (Homo sapiens) (UniProt Q9GZX7). Briefly: Validation qHTS assay for inhibitors of Activation Induced Cytidine Deaminase (AID): AID signal (AID 1347429). In short, it runs like this: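 AID and UDG were combined and compounds added at final up to 114 uM, then DJC20/DJC23 FRET substrate was added for 4 hr at room temperature. NaOH was then added for 30 min before fluorescence was read at 540/590 nm.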

Assay [5] is described as follows: Primary qHTS for inhibitors of SARS-S pseudo-typed particle cell entry (AID 1479145; calls by dose curve; further: nearly all actives have a fitted effect of over 45% in size). The following applies: outcome: dose series up to 57.1 µM unless noted.
The nature of assay [6]: Primary qHTS for Huh7 cytotoxicity: counterscreen for inhibitors of MERS-S pseudotyped particle cell entry (AID 1479147; calls by dose curve). The following applies: outcome: dose series up to 57.1 µM unless noted.
The nature of assay [7]: Primary qHTS for inhibitors of MERS-S pseudo-typed particle cell entry (AID 1479149; calls by dose curve; further: nearly all actives have a fitted effect of over 60% in size). The following applies: outcome: dose series up to 57.1 µM unless noted.
Assay [8] in a line: qHTS to identify inhibitors of the type 1 interferon - major histocompatibility complex class I in skeletal muscle: primary screen against the NCATS Mechanism Interrogation Plate v5.0 (MIPE) Libary (AID 1347411). Further: nearly all actives have a fitted effect of over 65% in size. In short, it runs like this: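 Immortalized human C25cl48 myoblasts with HiBit knocked into endogenous HLA-B*08:01 were stimulated with 4.0 ng/ml IFN-beta and exposed to compounds (11-point 1:3 titration, top 46 uM final) for 24 hrs at 37 C; HiBiT lytic luminescence measured.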

Values without a mark were called inactive. Records with an inconclusive call do not appear. Active and inactive are the calls of the source. Unless noted, the call rests on the fitted dose curve; in most records, active means well fitted curve in the direction sought with a large enough effect; inconclusive means small, poorly fitted or top-dose-only effect, or another doubt; inactive means no such curve, though single readings can be large; an effect the other way counts as inactive or inconclusive.

Single-stranded DNA cytosine deaminase (Homo sapiens), sequence (Q9GZX7 whole entry, looked up): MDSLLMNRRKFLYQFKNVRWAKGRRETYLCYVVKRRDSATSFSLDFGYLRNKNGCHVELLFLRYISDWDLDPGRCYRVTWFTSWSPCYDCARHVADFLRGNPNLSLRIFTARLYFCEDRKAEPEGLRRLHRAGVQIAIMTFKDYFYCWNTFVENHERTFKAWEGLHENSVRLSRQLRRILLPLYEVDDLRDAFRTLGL

As for `CN(C(=O)Cc1ccc(Cl)c(Cl)c1)C(CN1CCCC1)c1cccc(OCC(=O)O)c1` (stereo unspecified), the Potency result in assay [1], in assay [3] and in assay [4] was “inactive” each time. Further, the call in assay [2] was inactive.
As for `CC(C)(C)c1cc(C=C(C#N)C#N)cc(C(C)(C)C)c1O`, the result in assay [2] was inactive. Besides, the Potency in assay [3] is 70.8 µM (active). For the same molecule, in assay [4], the Potency result was “inactive”.
For `CCCCCCCCCCCCCC(=O)O[C@@H]1[C@@H](C)[C@@]2(O)[C@@H](C=C(CO)C[C@@]3(O)C(=O)C(C)=C[C@@H]23)C2C(C)(C)[C@@]21OC(C)=O` (stereo partly specified), the call in assay [2] was inactive. Moreover, the Potency entry in assay [3] and in assay [4] was “inactive” throughout.
Turning to `O=C1CC[C@@]2(O)C3Cc4ccc(O)c5c4C2(CCN3CC2CC2)[C@H]1O5` (stereo partly specified), the result in assay [2] was inactive.
Take `NCC(O)c1cc(O)c(O)cc1F` (stereo unspecified): the Potency entry in assay [1], in assay [3] and in assay [4] was “inactive” throughout. Also, the call in assay [2] was inactive.
With `NCCc1c[nH]c2ccc(C(N)=O)cc12`, the Potency entry in assay [1], in assay [3] and in assay [4] was “inactive” in each case. In addition, the result in assay [2] was inactive.
With `CC(C)NP(=O)(NC(C)C)OP(=O)(NC(C)C)NC(C)C`, the Potency result in assay [1], in assay [3] and in assay [4] was “inactive” each time. Besides, the molecule was called inactive in assay [2].
For the molecule `COc1ccc(OC)c(C(O)C(C)N)c1` (stereo unspecified), the Potency entry in assay [1], in assay [3] and in assay [4] was “inactive” each time. The result in assay [2], in assay [5], in assay [6] and in assay [7] was inactive.
As to `C=CCN1CC[C@]23c4c5ccc(O)c4O[C@@H]2/C(=N/N=C2\CC[C@@]4(O)C6Cc7ccc(O)c8c7[C@@]4(CCN6CC=C)[C@@H]2O8)CC[C@@]3(O)C1C5`, the Potency result in assay [3] and in assay [4] was “inactive” throughout.
For `COc1ccc2c(c1)[C@@]13CCCC[C@H]1[C@@H](C2)NCC3`, the Potency entry in assay [3] and in assay [4] was “inactive” throughout.
Take `O=[N+]([O-])c1cc(I)c(O)c(I)c1`: the molecule was called inactive in assay [5], in assay [6] and in assay [7].
With `CCN(CCCl)Cc1ccccc1Br`, the Potency result in assay [3] and in assay [4] was “inactive” each time.
In the case of `O=C(O)c1cc[c]([Hg][Cl])cc1`, the Potency result in assay [3] and in assay [4] was “inactive” throughout.
Take `C[C@@H]([C@H](O)c1ccccc1)N(C)C`: the outcome in assay [5], in assay [6] and in assay [7] was inactive.
With `C[C@@H]1O[C@H](C[N+](C)(C)C)CS1`, the Potency entry in assay [3] and in assay [4] was “inactive” throughout.
With `Ic1ccccc1CNC1C2CCN(CC2)C1C(c1ccccc1)c1ccccc1` (stereo unspecified), the outcome in assay [2] was inactive. Also, the Potency entry in assay [3] and in assay [4] was “inactive” in each case.
As to `COc1cc(C)[nH]c(=O)c1CNC(=O)c1c(C)n([C@H](C)C2CCOCC2)c2ccccc12`, the molecule was classed as inactive in assay [8].
For the molecule `O=C(NCNC(=O)NC1C(=O)NC(=O)N1CO)NC1C(=O)NC(=O)N1CO` (stereo unspecified), the molecule was called inactive in assay [5], in assay [6] and in assay [7].
Regarding `CCCCCCC(C)(C)c1ccc([C@@H]2C[C@H](O)CC[C@H]2CCCO)c(O)c1`, the Potency entry in assay [3] and in assay [4] was “inactive” throughout.
Turning to `O=c1c2ccccc2[se]n1-c1ccccc1`, the Potency entry in assay [3] and in assay [4] was “inactive” throughout.
For the molecule `C[Se]C[C@H](N)C(=O)O`, the Potency entry in assay [3] and in assay [4] was “inactive” throughout.
In the case of `CCCN(CCC)CCc1c[nH]c2ccc(C(N)=O)cc12`, the Potency entry in assay [3] and in assay [4] was “inactive” throughout.
For `CCOc1ccccc1-n1c(C(C)N2CCN(C(=O)COc3ccc(Cl)cc3)CC2)nc2ccccc2c1=O` (stereo unspecified), the molecule was called inactive in assay [8].
For `O=S(=O)(O)c1cc(O)ccc1O`, the outcome in assay [5], in assay [6] and in assay [7] was inactive.
As for `N[C@@H](CCl)C(=O)O`, the Potency result in assay [3] and in assay [4] was “inactive” each time.
With `C=CCN1CCc2cccc3c2[C@H]1Cc1ccc(O)c(O)c1-3`, the Potency entry in assay [3] and in assay [4] was “inactive” throughout.
For `C/C(=C\c1csc(C)n1)[C@@H]1C[C@@H]2O[C@]2(C)CCC[C@H](C)[C@H](O)[C@@H](C)C(=O)C(C)(C)[C@@H](O)CC(=O)O1`, the result in assay [5], in assay [6] and in assay [7] was inactive.
As to `CC(C)[C@@]1(NC(=O)[C@@H]2C[C@@H]3c4cccc5[nH]cc(c45)C[C@H]3N(C)C2)O[C@@]2(O)[C@@H]3CCCN3C(=O)[C@H](Cc3ccccc3)N2C1=O`, the Potency entry in assay [3] and in assay [4] was “inactive” throughout.
For the molecule `CCCCC[C@@H](O)C1C(=O)OC(C)[C@H](O)/C=C/C=C/C=C/C=C/C=C(\C)C(O)C(O)C(O)C[C@H](O)C[C@H](O)C[C@H](O)C[C@H](O)C[C@@H]1O` (stereo partly specified), the call in assay [5], in assay [6] and in assay [7] was inactive.
`CCCn1c(C)c(C(=O)c2ccc3ccccc3c2)c2ccccc21`: the Potency result in assay [3] and in assay [4] was “inactive” each time.
On to `O=C(C[C@@H]1NCCC[C@H]1O)Cn1cnc2cc(Br)c(Cl)cc2c1=O`, for which the outcome in assay [5], in assay [6] and in assay [7] was inactive.
Take `NCC(O)c1cccc(O)c1` (stereo unspecified): the molecule was called inactive in assay [5], in assay [6] and in assay [7].
With `C=CCN(C1=NCCN1)c1c(Cl)cccc1Cl`, the Potency entry in assay [3] and in assay [4] was “inactive” in each case.
Turning to `O=C(O)C(Cl)(Cl)Cl`, the outcome in assay [5], in assay [6] and in assay [7] was inactive.
Consider `COc1cc(CC(C)N)c(OC)cc1I` (stereo unspecified), for which the Potency entry in assay [3] and in assay [4] was “inactive” throughout.
`N[C@@H](Cn1ccc(=O)[nH]c1=O)C(=O)O`: the Potency entry in assay [3] and in assay [4] was “inactive” in each case.
On to `C[C@]12CC[C@H]3[C@@H](CC[C@@]45O[C@@H]4C(O)=C(C#N)C[C@]35C)[C@@H]1CC[C@@H]2O`, for which, in assay [8], the molecule was classed as inactive.
Regarding `NC(Cc1ccc(N(CCCl)CCCl)cc1)C(=O)O` (stereo unspecified), the Potency entry in assay [3] and in assay [4] was “inactive” in each case.
Turning to `COc1ccc2c(c1)/C(=C/c1cnc[nH]1)C(=O)N2`, the Potency result in assay [3] and in assay [4] was “inactive” in each case.
Turning to `C[C@@H]1[C@@H]2Cc3ccc(O)cc3[C@@]1(C)CCN2CC1CC1`, the Potency entry in assay [3] and in assay [4] was “inactive” each time.

Values taken from PubChem BioAssay (NCATS).
